This is one part of a sample in which hits are shown more often than they occur.
TTR transcr act = TTR transcription activation, primary screen; SH-SY5Y TTR promoter Gaussia luciferase, luminescence; 100% = recombinant luciferase protein wells; activation, % at 16.7 µM; 1.3% of 92,000 active;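 active means activation above the mean of all tested compounds plus 3 SD, cut at about 9.5% in these data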;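 further: cells exposed to compounds for one day before reading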
TTR inh HuH7 = decreases TTR transcription in HuH7 cells in activator counter-screen; 4% of 1,100 active; HuH7 TTR promoter-Gaussia luciferase reporter, luminescence; shares compounds with TTR transcr act; inhibition, % at 16.7 µM;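 active means average inhibition above the solvent-only control wells' mean plus 3 SD, cut at about 15% in these data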;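 further: inhibitors lower well luminescence so higher value means more inhibition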
TTR act confirm = confirmation of human transthyretin transcription activators; shares compounds with TTR transcr act; SHSY5Y TTR promoter Gaussia luciferase, luminescence; 100% = purified Lucia enzyme wells, no cells; activation, % at 16.7 µM; 1,100 tested, under 10 active;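 active means mean activation above a set limit taken from the earlier primary screen, cut at about 11% in these data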
Large screens that a line does not name were inactive (follow-up assays come after a bar, where shown).

COc1ccccc1NCc1nc2ccccc2n1C	none
CCCC1CCC2(CC1)CCC2OC(=S)NCCc1ccc(Cl)cc1 (stereo unspecified)	none
COc1ccccc1C1=NOC(Cn2c(NCC3CCCO3)nc3c2c(=O)n(C)c(=O)n3C)C1 (stereo unspecified)	none
COc1ccccc1CNC1CCC12CCC(c1ccccc1)CC2 (stereo unspecified)	none
Cc1cccc([C@@H]2[C@@H]3C(=O)N(Cc4ccccc4)C(=O)[C@@H]3[C@]3(Cc4ccccc4)C(=O)N(c4cccc(Cl)c4)C(=O)N23)c1	none
C[C@@H]1CCN(C2CC2)S(=O)(=O)c2c(cccc2N2CCC[C@@H]2C)O1	none
COc1cc(C(=O)N2C[C@H]3CC[C@H]2C3)ccc1OC1CCN(C(C)=O)CC1	none
O=c1c2cc3cc(Cl)ccc3nc2ncn1Cc1ccc(Oc2ccccc2)cc1	none
O=C1CC(c2ccc3ccccc3c2)N=C2N(Cc3ccc4c(c3)OCO4)C/C(=C/c3ccccc3)N12 (stereo unspecified)	none
COC(=O)c1cn(-c2ccccc2)nc1-c1ccncc1	none
Cn1cccc1C(=O)NC(=O)COC(=O)C12CC3CC(CC(O)(C3)C1)C2	TTR transcr act 11 | TTR inh HuH7 inactive | TTR act confirm inactive
CCOc1ccc(OCC)c(NC(=O)C2CCCN(S(=O)(=O)c3ccc(C)cc3)C2)c1 (stereo unspecified)	none
CCOC(=O)[C@]12CCCC=C1N(CCCOC)C(=O)[C@@H]2CC(=O)NCC1CCCCC1	none
COc1cc(C(=S)N2CCCC2)ccc1O	none
Cc1ccsc1-c1nc(C(N)=O)c2[nH]c(=O)n(-c3ccc(Cl)cc3)c2n1	none
CC(C)CN1C(=O)C[C@@]2(C(=O)N(C)c3ccc(NC(=O)C(F)(F)F)cc32)C1c1ccccc1 (stereo partly specified)	none
O=C(NCc1ccccc1)NC(=O)c1ccc(Cl)cc1	TTR transcr act 25 | TTR inh HuH7 inactive | TTR act confirm inactive
COC(=O)[C@@]12CCCN1[C@H](c1ccc(SC3CCCCC3)cc1)[C@H]1C(=O)N(C)C(=O)[C@H]12	none
COc1cc(Br)c(C(C)NC(=O)c2cccc(Br)c2)cc1OC (stereo unspecified)	none
N#Cc1ccc(NC(=O)NN2CCCCCC2)cc1	none
C=CCN(Cc1ccc2c(c1)OCO2)C(C#CCCCC)C(C)C (stereo unspecified)	none
O=C(CSc1cc(Cl)ccc1Cl)N/N=C/c1ccc[nH]1	none
COC(=O)[C@]12C[C@H](CC(=O)NCc3ccc(C)o3)C(=O)N(Cc3cccc4ccccc34)C1=C[C@H](C1CCCC1)O[C@@H]2C	none
c1ccc(-c2nnc(-c3ccccn3)nn2)nc1	TTR transcr act 10 | TTR inh HuH7 inactive | TTR act confirm inactive
O=C(Nc1ccc2c(c1)OCO2)O[C@@H]1CC[C@@]23CCCN2C(=O)CCC[C@H]3C1	none
Cc1ccc(-c2[nH]c(-c3ccc(C(=O)O)cc3)nc2-c2ccccc2)cc1	TTR transcr act 12.5 | TTR inh HuH7 inactive | TTR act confirm inactive
Cc1ccc(C(=O)O/N=C2\CCCc3ccccc32)cc1	TTR transcr act 23 | TTR inh HuH7 inactive | TTR act confirm inactive
Cc1cccc(NC(=S)Nc2cccc(C)n2)n1	none
CC(Oc1cccc2cccnc12)C(=O)N/N=C/c1ccccc1 (stereo unspecified)	none
O=C(O)CNC(=O)C1(N2C(=O)c3ccccc3C2=O)CCCC1	none
CCOC(=O)c1cc2cc(OC)ccc2n1C1CCN(CCc2ccccc2)CC1	none
CCCOc1ccc(N2C(=O)CC(NCC(=O)OCC)C2=O)cc1 (stereo unspecified)	TTR transcr act 10.0 | TTR inh HuH7 inactive | TTR act confirm inactive
CC(C)C(=O)Nc1cccc(-c2nc3ncccc3o2)c1	TTR transcr act 14.7 | TTR inh HuH7 inactive | TTR act confirm inactive
Cc1ccccc1CN1CCCCC(NC(=O)c2ccc(N(C)C)cc2)C1=O (stereo unspecified)	TTR transcr act 13 | TTR inh HuH7 inactive | TTR act confirm inactive
COC(=O)C(CSCc1ccccc1)NC(=O)CCNC(=O)OCc1ccccc1 (stereo unspecified)	TTR transcr act 13.7 | TTR inh HuH7 inactive | TTR act confirm inactive
O=C(OCC#CCSc1nnc(-c2cccc3ccccc23)o1)c1ccc(SC(F)(F)F)cc1	none
CC(C)NC(=O)c1cc2n(n1)C(C(F)(F)F)CC(c1ccco1)N2 (stereo unspecified)	none
O=C(O)Cc1n[nH]c(=O)c2ccccc12	none
COc1ccc(C(Nc2ccccn2)c2c(NC(=O)c3ccco3)sc(C)c2C)cc1OC (stereo unspecified)	none
COc1ccc(S(=O)(=O)N2CCCC2C(=O)NCc2ccccc2Cl)cc1 (stereo unspecified)	none
Cc1c(N(C)C(=O)c2ccc3c(c2)OCO3)c(=O)n(-c2ccccc2)n1C	none
Cn1nc(C(=O)NC2CCC(O)CC2)c2ccccc2c1=O (stereo unspecified)	none
COc1cccc(CN[C@@H]2CC[C@@]34CCCN3C(=O)CCC[C@H]4C2)c1	none
CC(C)NC(=S)NC(=O)/C=C/c1cccc2ccccc12	TTR transcr act 17 | TTR inh HuH7 inactive | TTR act confirm inactive
CC(=O)Nc1sc2c(c1-c1nc(-c3ccccc3)cs1)CCN(C(C)C)C2	none
COC(=O)[C@]12C[C@H](CC(=O)N3CCN(C(=O)c4ccco4)CC3)C(=O)N(CCc3ccc(OC)c(OC)c3)C1=C[C@H](C(C)C)O[C@@H]2C1CC1	none
CCOC(=O)c1[nH]c2ccccc2c1NC(=O)NC(C)C	none
COC(=O)[C@@]12CCCCC=C1N(CCc1ccc(Cl)cc1)C(=O)[C@H]2CC(=O)NCc1ccc(C)o1	none
COC(=O)[C@H](Cc1ccccc1)NP(=O)(OC)[C@@H](C)NC(=O)OCc1ccccc1 (stereo partly specified)	none
Cc1cnc(C(=O)Nc2ccc(OC(F)(F)F)cc2)cn1	none
Cc1nnc(SCC(=O)NN2C(=O)NC3(CCCCC3)C2=O)s1	TTR transcr act 11 | TTR inh HuH7 inactive | TTR act confirm inactive
Cc1ccccc1CN1CCCCC(NC(=O)c2ccc3ccccc3c2)C1=O (stereo unspecified)	none
O=C(NC1CCCCN(Cc2ccc(Cl)cc2)C1=O)c1ccc(COc2ccccc2)cc1 (stereo unspecified)	none
COC(=O)c1cc(-c2cccc3c2sc2ccccc23)c(=O)n2c1CCC2	none
COC(=O)[C@@]12CCCCC3=C1N(CCC3)C(=O)[C@H]2CC(=O)N1CCOCC1	none
O=C(Nc1ccc2c(c1)OCO2)NC1CCCCN(Cc2cccc(Cl)c2)C1=O (stereo unspecified)	none
Cc1cccc(C)c1NC(=O)COC(=O)c1cc(=O)[nH]c2ccccc12	none
COC(=O)[C@]12C[C@H](CC(=O)N3CCCCC3)C(=O)N(Cc3ccc(Cl)cc3Cl)C1=C[C@H](C(C)C)O[C@@H]2C1CC1	none
CN1C2=N[C@H](c3ccc(Br)cc3)CC(=O)N2/C(=C\c2ccccc2)[C@@H]1c1ccccc1	none

Source: PubChem
